Here are results for eight compounds from PubChem BioAssay (Tox21).

The nature of experiment [1]: qHTS assay for small molecule agonists of the p53 signaling pathway - cell viability (AID 651633; calls by dose curve;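 note: p53RE-bla HCT reporter cells with a stable beta-lactamase p53 reporter; series mostly up to about 83 µM; nearly all actives have a fitted effect of over 30% in size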). In outline:
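Viability counter-read: CellTiter-Glo luminescence (30 min, room temperature) in the same p53RE-bla plates. These plates had been exposed to compounds for 16 h at 37 C.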

Experiment [2] in a line: qHTS assay for small molecules that induce genotoxicity in human embryonic kidney cells expressing luciferase-tagged ATAD5 - cell viability (AID 651634; calls by dose curve; note: nearly all actives have a fitted effect of over 25% in size; note: potency is the fitted concentration of half-maximal effect). The procedure, abridged:
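Quantitative high-throughput format. HEK293T cells expressing ATAD5 fused to luciferase were plated at 2,000 cells/well and treated 15.5 hr with compound versus DMSO. Viability was determined by fluorescent live-cell protease substrate, 30 min at 37C.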
In general terms: In qHTS, concentration-response curves come from the screen itself.

The nature of experiment [3]: qHTS assay to test for compound auto fluorescence at 590 nm (red) in HepG2 cells (AID 720674). In outline:
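1 hr compound incubation on HepG2 cells, 37 C, 5% CO2; plate read ex 540 nm / em 590 nm; intensities reported as Rose Bengal sodium equivalents.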

A short description of experiment [4]: qHTS assay to test for compound auto fluorescence at 535 nm (green) in HepG2 cells (AID 720675).
A short description of experiment [5]: qHTS assay to test for compound auto fluorescence at 460 nm (blue) in HEK293 cells (AID 720678). The procedure, abridged:
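Cells were seeded and left to adhere for 4-5 hr at 37C. Compounds were then pin-transferred. After an overnight incubation at 37C under 5% CO2, intrinsic fluorescence at 405/460 nm was measured and referenced to triamterene.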

Experiment [6] in a line: qHTS assay to test for compound auto fluorescence at 590 nm (red) in HEK293 cells (AID 720679). In outline:
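Each well held 2,000 HEK293 cells in medium containing 10% dialyzed FBS. Following 4-5 hr attachment at 37C, 23 nL test compound or DMSO was added; plates sat overnight, and red fluorescence (540/590nm) was recorded.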

Experiment [7] is described as follows: qHTS assay to test for compound auto fluorescence at 535 nm (green) in HEK293 cells (AID 720680).
Experiment [8] in a line: qHTS assay to test for compound auto fluorescence at 460 nm (blue) in HEK293 cell free culture (AID 720681). The procedure, abridged:
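Blue fluorescence (Ex 405/Em 460 nm, triamterene-equivalent) was read immediately after pin transfer of compound or DMSO into medium (DMEM, 10% FBS) without cells.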

A short description of experiment [9]: qHTS assay to test for compound auto fluorescence at 535 nm (green) in HEK293 cell free culture (AID 720682). The procedure, abridged:
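Intrinsic compound fluorescence is measured in culture medium containing 10% FBS, with excitation at 485 nm and detection at 535 nm, referenced to fluorescein.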

The nature of experiment [10]: qHTS assay to test for compound auto fluorescence at 590 nm (red) in HEK293 cell free culture (AID 720683). The procedure, abridged: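 Red-channel autofluorescence of compounds in culture medium (DMEM, 10% FBS), no cells, measured at 540/590 nm. Rose Bengal sodium is the reference fluorophore for equivalence.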
Experiment [11] can be described thus: qHTS assay to test for compound auto fluorescence at 590 nm (red) in HepG2 cell free culture (AID 720684). The procedure, abridged: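 No cells present: MEM + 10% FBS only. Compound pinned in, red label read (540/590 nm). Activity = fluorescence equivalent to Rose Bengal sodium.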
A short description of experiment [12]: qHTS assay to test for compound auto fluorescence at 460 nm (blue) in HepG2 cell free culture (AID 720685). In outline: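 Cell-free plates of MEM plus 10% FBS received 23 nL compound or DMSO vehicle; blue-channel (405/460 nm) intensity scored against triamterene as reference fluorophore.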
A short description of experiment [13]: qHTS assay to test for compound auto fluorescence at 535 nm (green) in HepG2 cell free culture (AID 720686).
Experiment [14] can be described thus: qHTS assay to test for compound auto fluorescence at 460 nm (blue) in HepG2 cells (AID 720687). In outline: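 Blue-channel autofluorescence (Ex/Em 405/460 nm, triamterene-equivalent) was measured after 1 hr compound exposure at 37 C, 5% CO2. Cells were HepG2, plated overnight at 37 C in MEM plus 10% FBS.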
Experiment [15] has as its target Glucocorticoid receptor (Homo sapiens) (UniProt P04150). Briefly: qHTS assay to identify small molecule agonists of the glucocorticoid receptor (GR) signaling pathway (AID 720691; active = well fitted activation curve with a large enough effect in the signal ratio in the repeat runs, not every such curve was filed as active; the % refers to the signal ratio). In outline: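 A HeLa cervical cancer line expressing GR and a glucocorticoid response element-driven beta-lactamase gene is treated with compounds for 18 h; LiveBLAzer B/G FRET substrate is then applied and fluorescence read.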

Experiment [16] is described as follows: qHTS assay for small molecule disruptors of the mitochondrial membrane potential - cell viability (AID 720634; calls by dose curve;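 note: human HepG2 liver cancer cells; series mostly up to about 83 µM; nearly all actives have a fitted effect of over 20% in size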). The procedure, abridged: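 Same-well counter-screen: following the MMP dye addition, CellTiter-Glo was added to 1 hr compound-treated HepG2 cells and luminescence read after 30 min at room temperature.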
Experiment [17] addresses Glucocorticoid receptor (Homo sapiens) (UniProt P04150). Briefly: qHTS assay to identify small molecule antagonists of the glucocorticoid receptor (GR) signaling pathway (AID 720692; active = well fitted inhibition curve with a large enough effect in the signal ratio in the repeat runs, not every such curve was filed as active; the % refers to the signal ratio; note: potency is the fitted concentration of half-maximal effect). In outline:
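GRE-bla HeLa line, dex-stimulated (5 nM final). Compound exposure 18 h, 37 C. Beta-lactamase FRET read after 2 h RT substrate.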

Experiment [18] is described as follows: qHTS assay for small molecules that induce genotoxicity in human embryonic kidney cells expressing luciferase-tagged ATAD5 (AID 651632). Note: nearly all actives have a fitted effect of over 15% in size. The procedure, abridged: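 Test compounds were delivered by pin tool onto HEK293T reporter cells (2,000/well) expressing ATAD5 fused to luciferase. After 16 hr at 37C, 5% CO2, Amplite was added for 30 min at room temperature and luminescence was measured.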

Experiment [19] in a line: qHTS assay for small molecule disruptors of the mitochondrial membrane potential (AID 720635). The procedure, abridged: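 Mitochondrial membrane potential tracked with Mito-MPS dye, red aggregates (ex 540/em 590 nm) against green monomers (ex 490/em 535 nm). Compound treatment 1 hr at 37C, dye 30 min in HepG2.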

Several values for one entry are separate records, joined by “and”; a condition that tells them apart may be missing. Equal values may be shown once. A number with no mark means an inactive call. Inconclusive results are not listed. Activity calls are given as the source filed them. Unless noted, calls come from the whole dose curve; as a rule, active = well fitted curve in the direction sought with a large enough effect in the repeat runs; inconclusive = weak or mixed curves; inactive = no such curve, though single readings can be large; an effect the other way counts as inactive or inconclusive.
% is set by controls: 0 for no effect and ±100 for the full control effect.

Chain of Glucocorticoid receptor (Homo sapiens) (P04150 whole entry, looked up): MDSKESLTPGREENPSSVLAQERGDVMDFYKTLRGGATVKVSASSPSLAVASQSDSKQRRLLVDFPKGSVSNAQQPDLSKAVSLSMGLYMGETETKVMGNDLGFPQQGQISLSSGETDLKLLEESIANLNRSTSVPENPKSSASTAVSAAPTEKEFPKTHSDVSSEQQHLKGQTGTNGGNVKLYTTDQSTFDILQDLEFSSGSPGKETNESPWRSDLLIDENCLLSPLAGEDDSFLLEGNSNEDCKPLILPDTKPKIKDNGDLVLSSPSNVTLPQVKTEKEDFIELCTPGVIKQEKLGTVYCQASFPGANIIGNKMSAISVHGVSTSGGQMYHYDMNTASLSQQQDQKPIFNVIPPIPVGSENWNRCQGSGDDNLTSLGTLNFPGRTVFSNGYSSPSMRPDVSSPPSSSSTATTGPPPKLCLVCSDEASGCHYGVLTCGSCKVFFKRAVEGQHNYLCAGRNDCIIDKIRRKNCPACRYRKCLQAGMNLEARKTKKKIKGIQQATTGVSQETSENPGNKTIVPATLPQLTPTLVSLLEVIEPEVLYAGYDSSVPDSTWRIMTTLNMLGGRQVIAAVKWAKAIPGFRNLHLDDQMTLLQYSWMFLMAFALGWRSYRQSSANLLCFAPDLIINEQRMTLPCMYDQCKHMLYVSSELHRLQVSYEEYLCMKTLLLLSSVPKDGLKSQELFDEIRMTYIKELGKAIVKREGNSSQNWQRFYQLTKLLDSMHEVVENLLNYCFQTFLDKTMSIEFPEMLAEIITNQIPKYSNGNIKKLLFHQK

Turning to `CCCCCCCCCCCCN=C(N)N`, the activity change, negative = cytotoxicity in [1] was -15.7% [at 3.63 µM]. For the same compound, the activity, negative = cytotoxicity in [2] is -6.8% [at 3.63 µM]. In addition, the fluorescence, relative to Rose Bengal in experiment [3] was 0.188% [at 3.72 µM]. Further, the figures for the fluorescence, % of fluorescein control in experiment [4] and in [13] were -0.0052% [at 3.72 µM] and -0.0679% [at 3.72 µM], respectively. Besides, in experiment [5], the fluorescence, % of triamterene was -0.0427% [at 3.72 µM]. The fluorescence, % of fluorescent control is 0.144% [at 3.72 µM] in experiment [6]; -0.0835% [at 3.72 µM] in experiment [8]; 0.145% [at 3.72 µM] in experiment [10]; -0.0023% [at 3.72 µM] in [12]; 0.0214% [at 3.72 µM] in [14]. Moreover, the fluorescence, % of fluorescein in [7] is 0.14% [at 3.72 µM]. In addition, in [9], the activity change is 0.0011% [at 3.72 µM]. For the same compound, the fluorescence, % of Rose Bengal in experiment [11] was 0.0947% [at 3.72 µM]. Besides, the activation in [15] is -0.603% [at 3.1 µM].
In the case of `Cc1ncc(C[n+]2csc(CCO)c2C)c(N)n1`, the Potency result in [2] and in experiment [16] was “inactive” each time. Besides, the call in [3], in experiment [4], in [5], in experiment [6], in experiment [7] and in experiment [8] was inactive. The compound was classed as inactive in experiment [9], in experiment [10], in experiment [11], in [12], in [13] and in [14].
On to `CC(=O)NNc1ccccc1`, for which the Potency entry in experiment [1] and in experiment [16] was “inactive” throughout. Further, the Potency in experiment [2] is 10.8 µM (active); in experiment [17], 10.9 µM (active). Moreover, the result in experiment [3], in [4], in experiment [5], in [6], in experiment [7] and in [8] was inactive. The compound was called inactive in experiment [9], in [10], in experiment [11], in [12], in [13] and in [14].
On to `CON(C)C(=O)Nc1ccc(Cl)cc1`, for which the Potency result in [1], in experiment [2], in experiment [16] and in [15] was “inactive” each time. Further, the outcome in [3], in experiment [4], in [5], in [6], in experiment [7] and in experiment [8] was inactive. Besides, the result in [9], in experiment [10], in [11], in experiment [12] and in experiment [14] was inactive.
Take `CC(Oc1cc(Cl)c(Cl)cc1Cl)C(=O)O` (configuration not stated): the Potency entry in [18], in [2], in experiment [16], in experiment [15] and in experiment [17] was “inactive” each time. Further, the result in experiment [3], in experiment [4], in experiment [5], in experiment [6], in experiment [7] and in experiment [8] was inactive. Also, the call in experiment [9], in experiment [10], in [11], in experiment [12], in experiment [13] and in experiment [14] was inactive.
Take `[Cl-].[Cl-].[Hg+2]`: the Potency in experiment [2] was 5.31 µM (active) and 30.5 µM (active) and 61.1 µM (active). The compound was called inactive in experiment [3], in [4], in experiment [5], in experiment [6], in experiment [7] and in experiment [9]. In addition, the outcome in [10], in experiment [11], in experiment [12], in experiment [13] and in experiment [14] was inactive.
For the compound `O=C(Cc1ccccc1)c1ccccc1`, the Potency entry in experiment [1], in experiment [2], in [16], in experiment [15] and in experiment [17] was “inactive” each time. For the same compound, the outcome in experiment [3], in [4], in experiment [5], in [6], in experiment [7] and in experiment [8] was inactive. Further, the result in [9], in experiment [10], in experiment [11], in [12], in experiment [13] and in [14] was inactive.
`Clc1ccccc1`: the Potency result in [2], in experiment [16], in [19], in experiment [15] and in experiment [17] was “inactive” in each case. Also, the compound was classed as inactive in experiment [3], in experiment [4], in [5], in experiment [6], in experiment [7] and in experiment [9]. In addition, the call in experiment [10], in [11], in [12], in [13] and in [14] was inactive.
